The values that follow come from PubChem BioAssay (EPA / NIEHS).

Molecules are shown by their SMILES. Inconclusive results are not listed. Calls of active or inactive are those of the source. How the source made its calls, unless noted: active means hit-call score of the fitted dose curve at least 0.9, where 1 is the maximum; inactive means score below 0.9.

What is called AC50 is the midpoint of the concentration-response curve, whichever way the signal moves.

Experiment [1] can be described thus: ATG_RORE_CIS: Attagene CIS-FACTORIAL HepG2 Assay for human RAR-related Orphan Receptor Element (RORE) (AID 2282959). To be noted: HepG2 Attagene cis-factorial RORE reporter, mRNA; actives raise or lower the signal. Put shortly: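 Measured here: transcript induction of a cis-regulated reporter in HepG2 cells transiently transfected via FuGene 6. After 24 h, RNA was processed by RT-PCR and fluorescent capillary electrophoresis; DMSO defined baseline activity.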

Experiment [2] can be described thus: ATG_Sox_CIS: Attagene CIS-FACTORIAL HepG2 Assay for human SRY-box transcription factor (SOX) (AID 2282960). The following applies: HepG2 Attagene cis-factorial SOX reporter, mRNA; actives raise or lower the signal. The procedure, abridged: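 Using transiently transfected HepG2 cells, reporter transcription driven by cis elements was assessed 24 h after dosing. Signal was fluorescence of capillary-separated RT-PCR products, with DMSO defining baseline activity.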

The target in experiment [3] is Transcription factor Sp1 (Homo sapiens) (UniProt P08047). Put plainly: ATG_Sp1_CIS: Attagene CIS-FACTORIAL HepG2 Assay for human Specificity Protein 1 (Sp1) (AID 2282961). The following applies: HepG2 Sp1 cis-reporter transcription, actives raise or lower the signal. Put shortly: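 After transient transfection of HepG2 cells with cis-promoter reporter units and 24 h chemical treatment, reporter transcripts were quantified by RT-PCR and capillary electrophoresis fluorescence. Gain- and loss-of-signal fitted against DMSO.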
Sequence of Transcription factor Sp1 (Homo sapiens) (P08047 whole entry, looked up): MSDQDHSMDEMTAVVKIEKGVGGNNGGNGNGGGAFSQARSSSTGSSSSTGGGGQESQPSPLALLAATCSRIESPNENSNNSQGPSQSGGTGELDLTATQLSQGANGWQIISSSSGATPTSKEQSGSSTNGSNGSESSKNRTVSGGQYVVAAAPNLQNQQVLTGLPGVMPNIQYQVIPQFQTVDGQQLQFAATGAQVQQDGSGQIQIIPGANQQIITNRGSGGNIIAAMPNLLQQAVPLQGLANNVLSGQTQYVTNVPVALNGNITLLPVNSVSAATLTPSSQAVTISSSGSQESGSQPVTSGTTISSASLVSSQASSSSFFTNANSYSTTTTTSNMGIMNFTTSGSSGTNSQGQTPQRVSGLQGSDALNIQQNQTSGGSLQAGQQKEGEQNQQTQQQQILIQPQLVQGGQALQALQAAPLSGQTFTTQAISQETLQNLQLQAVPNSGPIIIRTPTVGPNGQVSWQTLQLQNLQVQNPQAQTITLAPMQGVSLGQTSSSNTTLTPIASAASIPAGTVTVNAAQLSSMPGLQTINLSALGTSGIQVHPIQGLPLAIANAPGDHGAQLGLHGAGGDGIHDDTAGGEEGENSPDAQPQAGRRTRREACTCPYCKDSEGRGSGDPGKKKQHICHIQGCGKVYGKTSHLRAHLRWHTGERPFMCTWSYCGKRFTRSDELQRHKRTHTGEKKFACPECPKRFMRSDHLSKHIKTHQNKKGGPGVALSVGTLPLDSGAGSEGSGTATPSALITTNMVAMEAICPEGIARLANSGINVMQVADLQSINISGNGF

Experiment [4] is described as follows: ATG_SREBP_CIS: Attagene CIS-FACTORIAL HepG2 Assay for human Sterol Regulatory Element Binding (SREBP) (AID 2282962). To be noted: HepG2 Attagene cis-factorial SREBP reporter, mRNA; actives raise or lower the signal. The procedure, abridged: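 Twenty-four hours after chemical dosing of transfected HepG2 cultures, reporter RNA was converted to cDNA, amplified, end-labelled with 6-FAM and resolved by capillary electrophoresis. Responses were fitted relative to DMSO.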

For experiment [5], the target named is Signal transducer and activator of transcription 3 (Homo sapiens) (UniProt P40763). Put plainly: ATG_STAT3_CIS: Attagene CIS-FACTORIAL HepG2 Assay for human Signal Transducer and Activator of Transcription 3 (STAT3) (AID 2282963). The following applies: HepG2, Attagene cis-factorial STAT3 reporter transcription; actives raise or lower the signal. Put shortly:
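Endogenous STAT3-responsive cis-element activity was read in transiently transfected HepG2 cells after 24 h treatment. Reporter transcripts were quantified via RT-PCR and capillary electrophoresis, with DMSO as negative control and bidirectional curve fitting.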

A short description of experiment [6]: ATG_TA_CIS: Attagene CIS-FACTORIAL HepG2 Assay for human TA Basal Promoter (AID 2282964). The following applies: HepG2 Attagene CIS-factorial TA basal promoter reporter; actives raise or lower the signal. The procedure, abridged:
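Multiplexed mRNA reporter assay, HepG2, 24 h. Reporter cDNA amplified, 6-FAM primer-extended, HpaI-cut, CE-sized; DMSO = negative control and baseline.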

Experiment [7] can be described thus: ATG_TCF_b_cat_CIS: Attagene CIS-FACTORIAL HepG2 Assay for human T-Cell-Factor with beta-catenin (TCF/b-cat) (AID 2282965). The following applies: HepG2 TCF/beta-catenin cis-reporter transcription, actives raise or lower the signal. Put shortly: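 Endogenous TCF/LEF activity read as reporter transcript level via RT-PCR and capillary electrophoresis fluorescence in transfected HepG2, 24 h exposure; gain or loss of signal fitted against DMSO controls.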

Experiment [8] in a line: ATG_TAL_CIS: Attagene CIS-FACTORIAL HepG2 Assay for human TAL Basal Promoter (AID 2282966).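 Further: background control endpoint measuring basal TAL promoter reporter mRNA not a specific factor.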 To be noted: HepG2 Attagene cis-factorial TAL promoter reporter; actives raise or lower the signal. The procedure, abridged: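 HepG2 cells transiently transfected with multiplexed cis-promoter reporter units, dosed 24 h. Reporter mRNA quantified by RT-PCR, 6-FAM labelling, HpaI digestion and capillary electrophoresis; TAL basal promoter serves as background control, fitted bidirectionally versus DMSO.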

Experiment [9] in a line: ATG_TGFb_CIS: Attagene CIS-FACTORIAL HepG2 Assay for human Transforming Growth Factor (TGF) (AID 2282967). The following applies: HepG2 Attagene CIS TGFb reporter, mRNA transcription; actives raise or lower the signal. The procedure, abridged: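 Transcript-level reporter readout: HepG2 transfectants, 24 h exposure, RNA to cDNA, reporter-specific PCR, fluorescent primer extension, capillary sizing against ROX standards. Gain- or loss-of-signal relative to DMSO.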

Experiment [10] in a line: ATG_VDRE_CIS: Attagene CIS-FACTORIAL HepG2 Assay for human Vitamin D Receptor Element (VDRE) (AID 2282968). The following applies: HepG2 VDRE cis-reporter transcription, actives raise or lower the signal. The procedure, abridged:
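Reporter mRNA induction, quantified by capillary electrophoresis of fluorescently labelled RT-PCR products, was read 24 h after dosing HepG2 cells carrying transiently transfected cis-regulated reporter units; gain or loss relative to DMSO.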

The target in experiment [11] is X-box-binding protein 1 (Homo sapiens) (UniProt P17861). Briefly: ATG_Xbp1_CIS: Attagene CIS-FACTORIAL HepG2 Assay for human X-box Binding Protein 1 (XBP1) (AID 2282972). To be noted: HepG2 XBP1 cis-element reporter, Attagene multiplex; actives raise or lower the signal. Put shortly:
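After a 24-hour chemical exposure of HepG2 cells carrying cis-regulated reporters, reporter mRNA levels are assessed. Quantification uses RT-PCR, 6-FAM labelling and capillary electrophoresis. Gain- or loss-of-signal is fitted against DMSO.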

A short description of experiment [12]: ATG_M_19_TRANS: Attagene TRANS-FACTORIAL HepG2 Assay for M19 Transcription Factor (Internal Marker) (AID 2282974; active means hit-call score of the fitted dose curve at least 0.9, where 1 is the maximum). To be noted: HepG2 Attagene TRANS-FACTORIAL M19 internal marker reporter. The procedure, abridged:
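Gain-of-signal in reporter mRNA, relative to DMSO, was scored from capillary electrophoresis fluorescence. HepG2 cells carried transiently transfected multiple reporter transcription units and were incubated with test chemicals for 24 h.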

Experiment [13] addresses Bile acid receptor (Homo sapiens) (UniProt Q96RI1). Briefly: ATG_FXR_TRANS: Attagene TRANS-FACTORIAL HepG2 Assay for Farnesoid X Receptor (FXR) (AID 2282979; active means hit-call score of the fitted dose curve at least 0.9, where 1 is the maximum;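 further: hits raise reporter mRNA above DMSO so AC50 marks FXR activation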). To be noted: HepG2 Attagene TRANS FXR-GAL4 reporter transcription. Put shortly: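 HepG2 cells were transiently transfected with GAL4-UAS reporters driven by chimeric NR-Gal4 proteins and dosed for 24 h. Reporter mRNA was quantified by RT-PCR, fluorescent labelling, HpaI digestion and capillary electrophoresis, with gain of signal scored versus DMSO.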

A short description of experiment [14]: ATG_GAL4_TRANS: Attagene TRANS-FACTORIAL HepG2 Assay for GAL4 (Internal Marker) (AID 2282976; active means hit-call score of the fitted dose curve at least 0.9, where 1 is the maximum). The following applies: HepG2 Attagene TRANS GAL4 internal marker reporter. The procedure, abridged: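 Background-control readout: GAL4-UAS reporter transcript in transiently transfected HepG2 cells after 24 h compound exposure. Measured by RT-PCR, 6-FAM primer extension, HpaI digest and capillary electrophoresis; gain-of-signal fit versus DMSO.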

The target in experiment [15] is Estrogen-related receptor gamma (Homo sapiens) (UniProt P62508). Briefly: ATG_ERRg_TRANS: Attagene TRANS-FACTORIAL HepG2 Assay for human Estrogen-Related Receptor gamma (ERRg) (AID 2282977; active means hit-call score of the fitted dose curve at least 0.9, where 1 is the maximum;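 further: hits increase reporter signal over DMSO so potencies reflect activators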). To be noted: HepG2 Attagene TRANS reporter, ERRg transactivation. Put shortly: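 HepG2 cells transiently transfected with multiplexed GAL4-UAS reporter units driven by chimeric NR-Gal4 proteins; 24 h exposure. Reporter mRNA quantified by RT-PCR, fluorescent labelling, HpaI digestion and capillary electrophoresis; gain of signal vs DMSO.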
Sequence of Estrogen-related receptor gamma (Homo sapiens) (P62508 whole entry, looked up, the tested form may be a part): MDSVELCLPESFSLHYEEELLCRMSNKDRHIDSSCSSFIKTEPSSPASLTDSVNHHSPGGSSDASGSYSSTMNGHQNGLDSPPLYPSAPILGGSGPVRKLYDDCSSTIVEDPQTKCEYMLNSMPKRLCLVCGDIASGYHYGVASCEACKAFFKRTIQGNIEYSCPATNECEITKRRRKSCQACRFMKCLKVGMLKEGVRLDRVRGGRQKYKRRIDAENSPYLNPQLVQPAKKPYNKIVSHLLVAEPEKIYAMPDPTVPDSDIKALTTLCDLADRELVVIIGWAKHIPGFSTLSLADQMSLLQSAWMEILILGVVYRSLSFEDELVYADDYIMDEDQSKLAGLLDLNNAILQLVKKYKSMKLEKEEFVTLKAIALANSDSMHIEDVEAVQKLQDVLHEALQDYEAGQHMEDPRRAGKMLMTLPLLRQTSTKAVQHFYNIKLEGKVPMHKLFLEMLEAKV

Experiment [16] concerns the target Glucocorticoid receptor (Homo sapiens) (UniProt P04150). Put plainly: ATG_GR_TRANS: Attagene TRANS-FACTORIAL HepG2 Assay for human Glucocorticoid Receptor (GR) (AID 2282978; active means hit-call score of the fitted dose curve at least 0.9, where 1 is the maximum;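 further: activators score as hits since higher reporter transcript over DMSO is fitted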). The following applies: HepG2 Attagene TRANS GR reporter, mRNA transcription. Put shortly:
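HepG2 transient transfection, multiple reporter units, GAL4-UAS under NR-GAL4 chimera control. 24 h treatment. Reporter mRNA by RT-PCR/CE fluorescence, DMSO as negative control.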

Experiment [17] deals with Nuclear receptor subfamily 1 group I member 3 (Homo sapiens) (UniProt Q14994). Briefly: ATG_CAR_TRANS: Attagene TRANS-FACTORIAL HepG2 Assay for human Constitutive Androstane Receptor (CAR) (AID 2282969; active means hit-call score of the fitted dose curve at least 0.9, where 1 is the maximum;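 further: activators raise reporter mRNA above DMSO so AC50 marks induction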). The following applies: HepG2 Attagene TRANS-FACTORIAL CAR reporter. Put shortly:
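Readout is reporter mRNA induction, quantified by fluorescent primer extension and capillary electrophoresis after RT-PCR. Cells were HepG2 transiently carrying chimeric NR-Gal4 constructs with GAL4-UAS reporters, treated for 24 h; activity scored upward from DMSO.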

The target in experiment [18] is Estrogen receptor (Homo sapiens) (UniProt P03372). Briefly: ATG_ERa_TRANS: Attagene TRANS-FACTORIAL HepG2 Assay for human Estrogen Receptor alpha (ERa) (AID 2282970; active means hit-call score of the fitted dose curve at least 0.9, where 1 is the maximum). To be noted: HepG2 Attagene TRANS ERa GAL4 reporter, mRNA. The procedure, abridged:
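HepG2 cells transiently transfected with multiplexed GAL4-UAS reporter units read out chimeric NR-Gal4 activity. After 24 h compound exposure, reporter mRNA was quantified by RT-PCR, 6-FAM labeling, HpaI digestion and capillary electrophoresis, relative to DMSO.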

In experiment [19] the target is Steroid hormone receptor ERR1 (Homo sapiens) (UniProt P11474). Briefly: ATG_ERRa_TRANS: Attagene TRANS-FACTORIAL HepG2 Assay for human Estrogen-Related Receptor alpha (ERRa) (AID 2282971; active means hit-call score of the fitted dose curve at least 0.9, where 1 is the maximum). To be noted: HepG2 Attagene TRANS reporter, ERRa transactivation. The procedure, abridged: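 HepG2 cells transiently transfected with GAL4-UAS reporter units and chimeric NR-Gal4 constructs; after 24 hour compound incubation, reporter mRNA quantified by RT-PCR, fluorescent labelling and capillary electrophoresis, gain of signal versus DMSO.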
Sequence of Steroid hormone receptor ERR1 (Homo sapiens) (P11474 whole entry, looked up, the tested form may be a part): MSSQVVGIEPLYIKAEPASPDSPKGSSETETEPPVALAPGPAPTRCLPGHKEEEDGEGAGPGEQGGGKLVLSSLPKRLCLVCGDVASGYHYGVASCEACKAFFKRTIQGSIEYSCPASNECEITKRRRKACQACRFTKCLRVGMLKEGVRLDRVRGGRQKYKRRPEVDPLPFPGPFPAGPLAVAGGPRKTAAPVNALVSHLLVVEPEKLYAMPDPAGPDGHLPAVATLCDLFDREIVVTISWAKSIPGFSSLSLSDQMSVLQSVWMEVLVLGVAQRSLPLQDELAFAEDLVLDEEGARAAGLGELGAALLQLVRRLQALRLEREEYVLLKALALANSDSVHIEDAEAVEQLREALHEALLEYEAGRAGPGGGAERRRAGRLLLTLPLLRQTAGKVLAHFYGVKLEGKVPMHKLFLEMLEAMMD

Sequence of Estrogen receptor (Homo sapiens) (P03372 whole entry, looked up, the tested form may be a part): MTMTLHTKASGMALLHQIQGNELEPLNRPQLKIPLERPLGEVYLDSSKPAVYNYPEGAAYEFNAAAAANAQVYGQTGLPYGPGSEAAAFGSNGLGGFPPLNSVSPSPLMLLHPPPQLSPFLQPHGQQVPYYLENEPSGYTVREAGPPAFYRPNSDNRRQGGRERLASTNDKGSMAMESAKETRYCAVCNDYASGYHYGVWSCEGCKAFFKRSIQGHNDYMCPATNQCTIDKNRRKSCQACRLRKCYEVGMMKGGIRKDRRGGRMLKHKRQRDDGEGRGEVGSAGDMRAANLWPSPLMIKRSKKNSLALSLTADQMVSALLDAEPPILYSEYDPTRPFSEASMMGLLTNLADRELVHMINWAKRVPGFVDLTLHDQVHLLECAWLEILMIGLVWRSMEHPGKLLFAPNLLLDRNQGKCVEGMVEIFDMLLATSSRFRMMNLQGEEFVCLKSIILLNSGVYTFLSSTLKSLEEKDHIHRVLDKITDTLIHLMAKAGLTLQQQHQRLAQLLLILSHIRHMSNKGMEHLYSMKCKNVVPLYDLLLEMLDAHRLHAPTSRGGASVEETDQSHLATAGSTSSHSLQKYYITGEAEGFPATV
Sequence of Bile acid receptor (Homo sapiens) (Q96RI1 whole entry, looked up, the tested form may be a part): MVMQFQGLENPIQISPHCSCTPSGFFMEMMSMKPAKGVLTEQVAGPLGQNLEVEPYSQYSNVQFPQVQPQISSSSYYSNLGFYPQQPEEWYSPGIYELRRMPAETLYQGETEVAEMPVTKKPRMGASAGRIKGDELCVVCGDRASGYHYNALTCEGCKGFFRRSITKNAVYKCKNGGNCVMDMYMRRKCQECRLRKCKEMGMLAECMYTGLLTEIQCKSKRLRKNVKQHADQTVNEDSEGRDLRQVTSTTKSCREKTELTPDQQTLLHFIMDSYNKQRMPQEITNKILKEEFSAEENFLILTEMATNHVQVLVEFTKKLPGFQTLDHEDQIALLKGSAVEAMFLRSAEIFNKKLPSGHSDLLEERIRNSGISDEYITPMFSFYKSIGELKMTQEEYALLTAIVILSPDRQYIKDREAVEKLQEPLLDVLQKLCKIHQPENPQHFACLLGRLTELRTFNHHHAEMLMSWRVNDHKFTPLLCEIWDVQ
Sequence of X-box-binding protein 1 (Homo sapiens) (P17861 whole entry, looked up): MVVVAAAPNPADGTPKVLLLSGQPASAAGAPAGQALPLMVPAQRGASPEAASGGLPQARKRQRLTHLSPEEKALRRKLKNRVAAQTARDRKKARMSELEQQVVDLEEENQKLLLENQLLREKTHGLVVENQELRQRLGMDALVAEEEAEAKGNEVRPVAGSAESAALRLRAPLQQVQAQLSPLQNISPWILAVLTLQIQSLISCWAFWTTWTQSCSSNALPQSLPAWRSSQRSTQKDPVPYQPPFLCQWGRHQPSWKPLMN
Sequence of Signal transducer and activator of transcription 3 (Homo sapiens) (P40763 whole entry, looked up): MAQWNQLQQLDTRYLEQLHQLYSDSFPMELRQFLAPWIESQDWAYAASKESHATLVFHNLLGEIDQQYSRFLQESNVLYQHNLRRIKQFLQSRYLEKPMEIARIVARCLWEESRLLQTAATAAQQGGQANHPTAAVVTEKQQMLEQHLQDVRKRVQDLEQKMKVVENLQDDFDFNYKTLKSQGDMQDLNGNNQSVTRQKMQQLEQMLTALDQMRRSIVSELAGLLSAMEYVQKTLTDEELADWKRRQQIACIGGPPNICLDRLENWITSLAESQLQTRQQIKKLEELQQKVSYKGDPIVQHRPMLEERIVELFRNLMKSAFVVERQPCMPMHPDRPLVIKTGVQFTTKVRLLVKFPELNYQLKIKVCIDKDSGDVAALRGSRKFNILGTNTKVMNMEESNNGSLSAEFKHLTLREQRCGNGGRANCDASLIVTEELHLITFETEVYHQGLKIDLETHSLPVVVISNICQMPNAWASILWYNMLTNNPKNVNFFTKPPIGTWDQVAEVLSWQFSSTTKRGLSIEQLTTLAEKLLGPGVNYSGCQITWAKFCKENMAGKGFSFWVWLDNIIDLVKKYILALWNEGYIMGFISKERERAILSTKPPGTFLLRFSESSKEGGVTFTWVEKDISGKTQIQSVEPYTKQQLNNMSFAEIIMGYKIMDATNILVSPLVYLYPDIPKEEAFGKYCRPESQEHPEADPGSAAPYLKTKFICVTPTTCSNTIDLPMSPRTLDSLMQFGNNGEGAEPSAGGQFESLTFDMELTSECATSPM
Sequence of Glucocorticoid receptor (Homo sapiens) (P04150 whole entry, looked up, the tested form may be a part): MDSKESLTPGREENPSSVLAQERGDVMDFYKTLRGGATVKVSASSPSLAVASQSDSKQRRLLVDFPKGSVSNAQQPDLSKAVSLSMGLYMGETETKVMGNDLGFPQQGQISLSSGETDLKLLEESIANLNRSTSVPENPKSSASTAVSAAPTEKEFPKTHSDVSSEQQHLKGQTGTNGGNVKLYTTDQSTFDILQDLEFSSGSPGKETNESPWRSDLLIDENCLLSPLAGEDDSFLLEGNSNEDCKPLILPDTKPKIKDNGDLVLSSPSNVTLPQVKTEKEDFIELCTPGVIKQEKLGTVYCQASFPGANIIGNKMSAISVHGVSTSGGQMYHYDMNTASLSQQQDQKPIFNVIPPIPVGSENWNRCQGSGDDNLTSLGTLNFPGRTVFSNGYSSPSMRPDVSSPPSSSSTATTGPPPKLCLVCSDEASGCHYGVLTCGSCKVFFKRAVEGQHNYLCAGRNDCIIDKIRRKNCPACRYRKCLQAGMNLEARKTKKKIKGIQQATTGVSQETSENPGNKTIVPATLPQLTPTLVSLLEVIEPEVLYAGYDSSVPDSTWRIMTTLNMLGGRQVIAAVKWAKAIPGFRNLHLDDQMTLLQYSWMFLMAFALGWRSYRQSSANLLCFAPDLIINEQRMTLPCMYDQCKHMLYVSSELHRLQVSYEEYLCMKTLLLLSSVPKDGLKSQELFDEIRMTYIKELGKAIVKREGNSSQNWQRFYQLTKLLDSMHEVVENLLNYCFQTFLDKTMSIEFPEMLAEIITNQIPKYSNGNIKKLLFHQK
Sequence of Nuclear receptor subfamily 1 group I member 3 (Homo sapiens) (Q14994 whole entry, looked up, the tested form may be a part): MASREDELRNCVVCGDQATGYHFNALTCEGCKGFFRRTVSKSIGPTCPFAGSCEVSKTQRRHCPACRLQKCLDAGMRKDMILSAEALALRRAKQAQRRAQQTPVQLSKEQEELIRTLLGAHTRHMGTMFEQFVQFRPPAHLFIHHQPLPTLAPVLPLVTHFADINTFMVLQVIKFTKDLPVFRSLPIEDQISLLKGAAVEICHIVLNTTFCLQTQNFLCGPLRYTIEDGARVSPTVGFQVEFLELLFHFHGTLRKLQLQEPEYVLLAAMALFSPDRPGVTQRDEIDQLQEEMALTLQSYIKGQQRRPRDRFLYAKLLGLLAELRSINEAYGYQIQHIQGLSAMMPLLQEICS

Consider `O=C(NC(=O)c1c(F)cccc1F)Nc1cc(Cl)c(Oc2ncc(C(F)(F)F)cc2Cl)c(Cl)c1`, for which the result in experiment [1], in experiment [2], in experiment [3], in experiment [4], in [5] and in experiment [6] was inactive. The call in experiment [7], in experiment [8], in [9], in [10], in experiment [11] and in experiment [12] was inactive. For the same compound, the outcome in experiment [13] was inactive.

For `OCCCCO`, the call in experiment [1], in [2], in experiment [3], in experiment [4], in [5] and in experiment [6] was inactive. Further, the compound was called inactive in experiment [7], in experiment [8], in [9], in experiment [10], in [11] and in [14]. The call in experiment [15] was inactive.

For `CCCCCCCCBr`, the compound was classed as inactive in experiment [1], in experiment [2], in experiment [3], in experiment [4], in experiment [5] and in experiment [6]. Further, the compound was classed as inactive in [7], in experiment [8], in experiment [9], in [10], in [11] and in [14]. Besides, the call in [16] and in experiment [13] was inactive.

Take `CCCCCCCCCCCCCCC(Br)C(=O)O` (configuration not stated): the half-maximal activity concentration (AC50) was 111 µM (active) in experiment [1]; 110 µM (active) in experiment [6]; 129 µM (active) in experiment [8]; 162 µM (active) in [9]; 162 µM (active) in experiment [10]; 152 µM (active) in [11]. The result in experiment [2], in experiment [3], in experiment [4], in experiment [5], in experiment [7] and in [14] was inactive. Further, the compound was called inactive in [16] and in [13].

As for `O=[N+]([O-])c1c2ccccc2cc2ccccc12`, the outcome in experiment [1], in experiment [2], in experiment [3], in experiment [4], in experiment [5] and in [6] was inactive. Further, the call in [7], in [8], in [9], in experiment [17], in [19] and in experiment [11] was inactive. In addition, the compound was called inactive in [15]. Further, the AC50 in experiment [18] was 5.59 µM (active).

In the case of `CCCCCCCCCCBr`, the call in [1], in [2], in experiment [3], in experiment [4], in experiment [5] and in [6] was inactive. Besides, the call in [7], in [8], in experiment [9], in experiment [10], in experiment [11] and in experiment [12] was inactive. Besides, the compound was classed as inactive in experiment [15] and in experiment [16]. Further, the concentration at half-maximal activity (AC50) in experiment [18] is 33.3 µM (active).

Consider `O=C(O)CC(O)(CC(=O)O)C(=O)O`, for which the call in experiment [1], in experiment [2], in experiment [3], in experiment [4], in [5] and in experiment [6] was inactive. The call in [7], in [8], in experiment [9], in experiment [10] and in experiment [11] was inactive.

Turning to `C=CC(F)(C(F)(F)F)C(F)(F)C(F)(F)F` (configuration not stated), the compound was classed as inactive in experiment [1], in experiment [2], in [3], in experiment [4], in [5] and in [6]. Moreover, the compound was called inactive in [7], in experiment [8], in [9], in [10], in experiment [19] and in [11]. In addition, the outcome in experiment [13] was inactive.

`CN(C)CCN(C)C`: the result in [1], in experiment [2], in experiment [3], in [4], in [5] and in experiment [6] was inactive. The outcome in experiment [7], in experiment [8], in experiment [9], in experiment [10], in [18] and in [11] was inactive. Further, the outcome in experiment [12], in [16] and in experiment [13] was inactive.
